# Data published in PubChem BioAssay.
# A number with no mark means an inactive call. Activity calls are given as the source filed them.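 Rule for the calls: active = compounds that lower viability of the colon cancer cells in the luminescence readout, with no numeric limit stated; inactive = the rest.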
# Test: CellTiter-Glo luminescent readout of SW480 viability loss, NPC library primary (AID 1117343)
# Conditions: CellTiter-Glo luminescence; at 20 µM (top of the series)
row,SMILES,viability decrease (inhibition)
1,CCCCN(CCCC)CCC(O)c1cc2c(Cl)cc(Cl)cc2c2cc(C(F)(F)F)ccc12 (stereo not drawn),131% (active)
2,CCC(=O)O[C@]1(C(=O)SCF)[C@H](C)C[C@H]2[C@@H]3C[C@H](F)C4=CC(=O)C=C[C@]4(C)[C@@]3(F)[C@@H](O)C[C@@]21C,39.6%
3,CC1(C)O[C@@H]2C[C@H]3[C@@H]4C[C@H](F)C5=CC(=O)C=C[C@]5(C)[C@@]4(F)[C@@H](O)C[C@]3(C)[C@]2(C(=O)CO)O1,1.8% (active)
4,NC(N)=NC(=O)Cc1c(Cl)cccc1Cl,34.1%
5,Cc1cn[nH]c1,19.8%
6,NS(=O)(=O)c1cc2c(cc1Cl)NC(C1CC3C=CC1C3)NS2(=O)=O (stereo not drawn),8.9%
7,CC(=O)O[C@H]1C[C@@H]2CC[C@@H]3[C@H](CC[C@@]4(C)[C@H]3C[C@H]([N+]3(C)CCCCC3)[C@@H]4OC(C)=O)[C@@]2(C)C[C@@H]1N1CCCCC1,-6.9%
8,CCCCNc1c(C(=O)OCC)c(C)nc2c1cnn2CC,124% (active)
9,C#C[C@]1(O)CC[C@H]2[C@@H]3[C@H](C)CC4=C(CCC(=O)C4)[C@H]3CC[C@@]21C,109% (active)
10,NCCS(=O)(=O)O,-4.6%
11,C#C[C@]1(O)CC[C@H]2[C@@H]3CCc4cc(O)ccc4[C@H]3CC[C@@]21C,65.6% (active)
12,C#C[C@]1(O)CC[C@H]2[C@@H]3CCc4cc(OC)ccc4[C@H]3CC[C@@]21C,110% (active)
13,O=C(O)CSCC(=O)NC1CCSC1=O (stereo not drawn),15.2%
14,COc1ncnc(NS(=O)(=O)c2ccc(N)cc2)c1OC,-16.8%
15,COc1cc2c(N3CCN(C(=O)Nc4ccc(OC(C)C)cc4)CC3)ncnc2cc1OCCCN1CCCCC1,38.5%
16,Cc1cc2c(C(C)C)c(O)c(O)c(C=O)c2c(O)c1-c1c(C)cc2c(C(C)C)c(O)c(O)c(C=O)c2c1O,108% (active)
17,Oc1ccc(OCc2ccccc2)cc1,5.3%
18,C[n+]1c2cc(N)ccc2cc2ccc(N)cc21 (tested in a mixture with another compound),68.8% (active)
19,CCOC(=O)O[C@]1(C(=O)OCCl)CC[C@H]2[C@@H]3CCC4=CC(=O)C=C[C@]4(C)[C@H]3[C@@H](O)C[C@@]21C,0.5%

row,SMILES,viability decrease (inhibition)
1,Cc1nc(-c2ccc(OCC(C)C)c(C#N)c2)sc1C(=O)O,57.5% (active)
2,COc1cc(C(=O)OCCCN2CCCN(CCCOC(=O)c3cc(OC)c(OC)c(OC)c3)CC2)cc(OC)c1OC,92.3% (active)
3,Cc1cnc(C(=O)O)c[n+]1[O-],14.8%
4,COC(=O)[C@H]1[C@H]2C[C@@H]3c4[nH]c5cc(OC)ccc5c4CCN3C[C@H]2C[C@@H](OC(=O)c2cc(OC)c(OC)c(OC)c2)[C@@H]1OC,-42%
5,CO[C@@H]1[C@@H](OC(N)=O)[C@@H](O)[C@H](Oc2ccc3c(O)c(NC(=O)c4ccc(O)c(CC=C(C)C)c4)c(=O)oc3c2C)OC1(C)C,-22.2%
6,COCCCOc1cc(C[C@@H](C[C@H](N)[C@@H](O)C[C@H](C(=O)NCC(C)(C)C(N)=O)C(C)C)C(C)C)ccc1OC,4.7%
7,CN1CCN2c3ccccc3Cc3ccccc3C2C1 (stereo not drawn),76% (active)
8,C[C@@H]1CN(c2c(F)c(N)c3c(=O)c(C(=O)O)cn(C4CC4)c3c2F)C[C@H](C)N1,-0.6%
9,O=NN(CCCl)C(=O)NC1CCCCC1,57.8% (active)
10,CNC[C@H](O)[C@@H](O)[C@H](O)[C@H](O)CO,0.6%
11,CCC(C)n1ncn(-c2ccc(N3CCN(c4ccc(OC[C@H]5CO[C@](Cn6cncn6)(c6ccc(Cl)cc6Cl)O5)cc4)CC3)cc2)c1=O (stereo partly drawn),112% (active)
12,O=P(O)(O)C(O)(Cc1cccnc1)P(=O)(O)O,-18.5%
13,CN(C)c1ccc2nc3ccc(=[N+](C)C)cc-3sc2c1,65.3% (active)
14,CC1=C(C)C(=O)C(C(CCCCCC(=O)O)c2ccccc2)=C(C)C1=O (stereo not drawn),-12.9%
15,C#CCN[C@@H]1CCc2ccccc21,-41%
16,CCCCCN(C)CCC(O)(P(=O)(O)O)P(=O)(O)O,17.5%
17,Cc1c[nH]c2ccccc12,15%
18,CC(C)(C)NC(=O)[C@H]1CC[C@H]2[C@@H]3CC[C@H]4NC(=O)C=C[C@]4(C)[C@H]3CC[C@]12C,7.4%
19,O=C(O)CN1C(=O)c2cccc3cccc(c23)C1=O,22.8%
